Measured values reported in PubChem BioAssay.
Activity calls are given as the source filed them.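 How the source made its calls: active means normalized viability below 100% at a tested concentration; inactive means the rest.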

Assay: ovarian cancer cell viability with rucaparib, profiling panel, oncology-focused library, rucaparib conditional (AID 1508598)
Details: patient-derived ovarian cancer cells, CellTiter-Glo viability, 144 h; at 0.000305 µM; OCI-C5x cells; with rucaparib 10 µM; stronger effect = lower value; 100% = cells with rucaparib alone

SMILES	viability
CC(C)[C@@]12O[C@@H]1[C@@H]1O[C@]13[C@]1(O[C@@H]1C[C@@H]1C4=C(CC[C@@]13C)C(=O)OC4)[C@@H]2O	33.2% (active)
C/C(=C\c1csc(C)n1)[C@H]1C[C@@H]2O[C@]2(C)CCC[C@H](C)[C@H](O)[C@@H](C)C(=O)C(C)(C)[C@H](O)CC(=O)O1	47% (active)
C/C(=C\c1csc(C)n1)[C@H]1C[C@@H]2O[C@@H]2CCC[C@H](C)[C@H](O)[C@@H](C)C(=O)C(C)(C)[C@H](O)CC(=O)O1	72.1% (active)

Same assay, conditions: patient-derived ovarian cancer cells, CellTiter-Glo viability, 144 h; at 0.000305 µM; OCI-C5x cells; without rucaparib; stronger effect = lower value

SMILES	viability
CC(C)[C@@]12O[C@@H]1[C@@H]1O[C@]13[C@]1(O[C@@H]1C[C@@H]1C4=C(CC[C@@]13C)C(=O)OC4)[C@@H]2O	23.2% (active)
C/C(=C\c1csc(C)n1)[C@H]1C[C@@H]2O[C@]2(C)CCC[C@H](C)[C@H](O)[C@@H](C)C(=O)C(C)(C)[C@H](O)CC(=O)O1	25.7% (active)
C/C(=C\c1csc(C)n1)[C@H]1C[C@@H]2O[C@@H]2CCC[C@H](C)[C@H](O)[C@@H](C)C(=O)C(C)(C)[C@H](O)CC(=O)O1	52.1% (active)

Same assay, conditions: patient-derived ovarian cancer cells, CellTiter-Glo viability, 144 h; at 0.000305 µM; OCI-P5x cells; with rucaparib 20 µM; stronger effect = lower value; 100% = cells with rucaparib alone

SMILES	viability
CC(C)[C@@]12O[C@@H]1[C@@H]1O[C@]13[C@]1(O[C@@H]1C[C@@H]1C4=C(CC[C@@]13C)C(=O)OC4)[C@@H]2O	11.8% (active)
C/C(=C\c1csc(C)n1)[C@H]1C[C@@H]2O[C@]2(C)CCC[C@H](C)[C@H](O)[C@@H](C)C(=O)C(C)(C)[C@H](O)CC(=O)O1	57.2% (active)
C/C(=C\c1csc(C)n1)[C@H]1C[C@@H]2O[C@@H]2CCC[C@H](C)[C@H](O)[C@@H](C)C(=O)C(C)(C)[C@H](O)CC(=O)O1	73.7% (active)

Same assay, conditions: patient-derived ovarian cancer cells, CellTiter-Glo viability, 144 h; at 0.000305 µM; OCI-P5x cells; without rucaparib; stronger effect = lower value

SMILES	viability
CC(C)[C@@]12O[C@@H]1[C@@H]1O[C@]13[C@]1(O[C@@H]1C[C@@H]1C4=C(CC[C@@]13C)C(=O)OC4)[C@@H]2O	6.41% (active)
C/C(=C\c1csc(C)n1)[C@H]1C[C@@H]2O[C@]2(C)CCC[C@H](C)[C@H](O)[C@@H](C)C(=O)C(C)(C)[C@H](O)CC(=O)O1	15.5% (active)
C/C(=C\c1csc(C)n1)[C@H]1C[C@@H]2O[C@@H]2CCC[C@H](C)[C@H](O)[C@@H](C)C(=O)C(C)(C)[C@H](O)CC(=O)O1	30% (active)

Same assay, conditions: patient-derived ovarian cancer cells, CellTiter-Glo viability, 144 h; at 0.00122 µM; OCI-C5x cells; with rucaparib 10 µM; stronger effect = lower value; 100% = cells with rucaparib alone

SMILES	viability
CC(C)[C@@]12O[C@@H]1[C@@H]1O[C@]13[C@]1(O[C@@H]1C[C@@H]1C4=C(CC[C@@]13C)C(=O)OC4)[C@@H]2O	19.5% (active)
C/C(=C\c1csc(C)n1)[C@H]1C[C@@H]2O[C@]2(C)CCC[C@H](C)[C@H](O)[C@@H](C)C(=O)C(C)(C)[C@H](O)CC(=O)O1	36.1% (active)
C/C(=C\c1csc(C)n1)[C@H]1C[C@@H]2O[C@@H]2CCC[C@H](C)[C@H](O)[C@@H](C)C(=O)C(C)(C)[C@H](O)CC(=O)O1	41.4% (active)

Same assay, conditions: patient-derived ovarian cancer cells, CellTiter-Glo viability, 144 h; at 0.00122 µM; OCI-C5x cells; without rucaparib; stronger effect = lower value

SMILES	viability
CC(C)[C@@]12O[C@@H]1[C@@H]1O[C@]13[C@]1(O[C@@H]1C[C@@H]1C4=C(CC[C@@]13C)C(=O)OC4)[C@@H]2O	15.4% (active)
C/C(=C\c1csc(C)n1)[C@H]1C[C@@H]2O[C@]2(C)CCC[C@H](C)[C@H](O)[C@@H](C)C(=O)C(C)(C)[C@H](O)CC(=O)O1	27.1% (active)
C/C(=C\c1csc(C)n1)[C@H]1C[C@@H]2O[C@@H]2CCC[C@H](C)[C@H](O)[C@@H](C)C(=O)C(C)(C)[C@H](O)CC(=O)O1	28.8% (active)

Same assay, conditions: patient-derived ovarian cancer cells, CellTiter-Glo viability, 144 h; at 0.00122 µM; OCI-P5x cells; with rucaparib 20 µM; stronger effect = lower value; 100% = cells with rucaparib alone

SMILES	viability
CC(C)[C@@]12O[C@@H]1[C@@H]1O[C@]13[C@]1(O[C@@H]1C[C@@H]1C4=C(CC[C@@]13C)C(=O)OC4)[C@@H]2O	12.6% (active)
C/C(=C\c1csc(C)n1)[C@H]1C[C@@H]2O[C@]2(C)CCC[C@H](C)[C@H](O)[C@@H](C)C(=O)C(C)(C)[C@H](O)CC(=O)O1	48.9% (active)
C/C(=C\c1csc(C)n1)[C@H]1C[C@@H]2O[C@@H]2CCC[C@H](C)[C@H](O)[C@@H](C)C(=O)C(C)(C)[C@H](O)CC(=O)O1	57.4% (active)

Same assay, conditions: patient-derived ovarian cancer cells, CellTiter-Glo viability, 144 h; at 0.00122 µM; OCI-P5x cells; without rucaparib; stronger effect = lower value

SMILES	viability
CC(C)[C@@]12O[C@@H]1[C@@H]1O[C@]13[C@]1(O[C@@H]1C[C@@H]1C4=C(CC[C@@]13C)C(=O)OC4)[C@@H]2O	7.08% (active)
C/C(=C\c1csc(C)n1)[C@H]1C[C@@H]2O[C@]2(C)CCC[C@H](C)[C@H](O)[C@@H](C)C(=O)C(C)(C)[C@H](O)CC(=O)O1	17.2% (active)
C/C(=C\c1csc(C)n1)[C@H]1C[C@@H]2O[C@@H]2CCC[C@H](C)[C@H](O)[C@@H](C)C(=O)C(C)(C)[C@H](O)CC(=O)O1	15.9% (active)

Same assay, conditions: patient-derived ovarian cancer cells, CellTiter-Glo viability, 144 h; at 0.00488 µM; OCI-C5x cells; with rucaparib 10 µM; stronger effect = lower value; 100% = cells with rucaparib alone

SMILES	viability
CC(C)[C@@]12O[C@@H]1[C@@H]1O[C@]13[C@]1(O[C@@H]1C[C@@H]1C4=C(CC[C@@]13C)C(=O)OC4)[C@@H]2O	8% (active)
C/C(=C\c1csc(C)n1)[C@H]1C[C@@H]2O[C@]2(C)CCC[C@H](C)[C@H](O)[C@@H](C)C(=O)C(C)(C)[C@H](O)CC(=O)O1	39.5% (active)
C/C(=C\c1csc(C)n1)[C@H]1C[C@@H]2O[C@@H]2CCC[C@H](C)[C@H](O)[C@@H](C)C(=O)C(C)(C)[C@H](O)CC(=O)O1	27.2% (active)
